Records with an inconclusive call do not appear. The source made the active and inactive calls. The call rests on the fitted dose curve; in most records, active means well fitted inhibition curve with a large enough effect; inconclusive means small, poorly fitted or top-dose-only effect; inactive means flat fitted curve, though single readings scatter.
Tested on: CRL-7250
Test: Cytotoxic Profiling of Annotated Libraries Using Quantitative High-Throughput Screening (AID 1296008); further: nearly all actives have a fitted effect of over 60% in size
Conditions: Five cell lines viability, CellTiter-Glo ATP luminescence, 48-72 h; max response: stronger effect = lower value
Summary of the method: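 Cytotoxicity was measured as CellTiter-Glo ATP luminescence, read after 10 min at room temperature. Compound treatment of the cells lasted 48 or 72 hr at 37 degrees Celsius in a qHTS format.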
On the % scale 0 is the no-effect control and ±100 the full control effect; potency means the concentration at half of the fitted maximal effect.

**Q.** How did the max response turn out when `CC(=O)O[C@H]1C[C@@]2(C)[C@@H](CC[C@H]3[C@@]4(C)C=CC(=O)[C@@H](C)[C@@H]4[C@H](O)C(=O)[C@@]32C)/C1=C(/CCC=C(C)C)C(=O)O` was run?
**A.** -28.1% (inactive)

**Q.** With `[N-]=[N+]=N[C@]1(CO)O[C@@H](n2ccc(=O)[nH]c2=O)[C@@H](O)[C@@H]1O` as the molecule, how does the max response read?
**A.** 0.828% (inactive)

**Q.** How did the max response turn out when `O=C1N=C(N2CCOCC2)CN1c1ccc(Cl)cc1` was run?
**A.** -3.02% (inactive)

**Q.** With `C[C@@H]1O[C@@H](O[C@@H]2[C@@H](O)[C@H](O[C@H]3[C@H](O[C@H]4CC[C@@]5(C)C(CC[C@]6(C)C5CC=C5[C@@H]7CC(C)(C)CC[C@]7(C(=O)O[C@@H]7O[C@H](CO)[C@@H](O)[C@H](O)[C@H]7O[C@@H]7O[C@@H](C)[C@H](O[C@@H]8O[C@@H](C)[C@H](O)[C@@H](O)[C@H]8O)[C@@H](O)[C@H]7O)CC[C@]56C)[C@@]4(C)CO)O[C@H](C(=O)O)[C@@H](O)[C@@H]3O)O[C@H](CO)[C@H]2O)[C@H](O)[C@H](O)[C@H]1O` (stereo partly specified) as the molecule, how does the outcome read?
**A.** inactive

**Q.** `COC(=O)[C@H](O)[C@H]1C(C)(C)[C@H](OC(=O)C(C)C)[C@@]2(O)C(=O)[C@]1(C)C1CC[C@]3(C)C(CC(=O)O[C@H]3c3ccoc3)[C@]13O[C@@H]32` (stereo partly specified) was tested. Which max response did it give?
**A.** -16.9% (inactive)

**Q.** `CC1(C)CC[C@]2(C(=O)O)[C@H](O)C[C@]3(C)C(=CCC4[C@@]5(C)CC[C@H](O[C@@H]6O[C@H](CO[C@@H]7OC[C@H](O)[C@H](O)[C@H]7O[C@@H]7OC[C@@H](O)[C@H](O)[C@H]7O)[C@@H](O)[C@H](O)[C@H]6O[C@@H]6O[C@H](CO)[C@@H](O)[C@H](O)[C@H]6O)C(C)(C)C5CC[C@]43C)[C@@H]2C1` (stereo partly specified) was tested. Which max response did it give?
**A.** -10.1% (inactive)

**Q.** `COc1ccc(-c2c(-c3cc(C(=O)O)ccn3)ncn2C)cc1` was tested. Which max response did it give?
**A.** 4.8% (inactive)

**Q.** `c1cc(Nc2cc(C3CC3)[nH]n2)nc(Nc2ccc3nc[nH]c3c2)n1` was tested. Which Potency did it give?
**A.** 820 nM (active)

**Q.** How did the max response turn out when `COC(=O)CC1CC(c2ccc(O)cc2)=NO1` (stereo unspecified) was run?
**A.** -3.02% (inactive)

**Q.** With `COc1ccc(CCC(=O)c2c(O)cc(O)cc2O[C@@H]2O[C@H](CO)[C@@H](O)[C@H](O)[C@H]2O)cc1` as the molecule, how does the max response read?
**A.** -5.63% (inactive)

**Q.** How did the outcome turn out when `CCC(CC)C(=O)Nc1sc2c(c1C#N)CCC(C(C)(C)CC)C2` (stereo unspecified) was run?
**A.** inactive
